Experimental data reported in publication PMC4242493, “Sequence specificity incompletely defines the genome-wide occupancy of Myc”.
Whole data set: some 33,000 sequences, median “normalized occupancy” near 0.075, cut for the highest 2% near 0.095. The list comes from a sample in which the highest values are over-represented; it also holds similar and randomly drawn sequences.

Biological target: MaxL homodimer (Homo sapiens, UniProt P61244 1-160)
Test: universal protein-binding microarray (PBM); PBS-based mixture, 10 nM His-tagged protein dimer, 2% milk, 200 ng/uL BSA, 50 ng/uL salmon testes DNA, 0.02% TX-100; detection with Alexa 488 anti-His antibody;; high values mean tight binding
Conditions: protein: recombinant; tags: C-terminal His-tag (pET21a); chain copies: 2; dsDNA, one strand shown
How it was run: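 His-tagged protein dimer at 10 nM was bound to Agilent 4 x 44 K 'all 10-mer' universal arrays and detected with 10 ng/μL fluorophore-conjugated anti-His antibody on a GenePix 4400A, giving an intensity per 8-mer. Binding occupancy normalises each intensity to the top-ranked one.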

Chain of MaxL homodimer (P61244 whole entry): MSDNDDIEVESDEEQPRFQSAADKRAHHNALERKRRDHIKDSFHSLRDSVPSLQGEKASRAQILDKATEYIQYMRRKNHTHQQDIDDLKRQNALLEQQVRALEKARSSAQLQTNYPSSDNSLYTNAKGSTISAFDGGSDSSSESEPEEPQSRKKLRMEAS

| Sequence | binding signal |
| --- | --- |
| AGTCAGCG | 0.0777 normalized occupancy |
| AGGATGAC | 0.0813 normalized occupancy |
| AGACATTG | 0.0768 normalized occupancy |
| ACCATTGC | 0.0746 normalized occupancy |
| CCATGCCC | 0.0935 normalized occupancy |
| AGTTTACA | 0.0773 normalized occupancy |
| AATCTAAA | 0.0727 normalized occupancy |
| GACATGGA | 0.0844 normalized occupancy |
| ACTCGTGA | 0.0957 normalized occupancy |
| CGCAATCC | 0.0789 normalized occupancy |
| AAACATAC | 0.0888 normalized occupancy |
| AGGTGCTC | 0.0817 normalized occupancy |
| CCCACGAG | 0.0996 normalized occupancy |
| CATGCGGC | 0.121 normalized occupancy |
| CAAATCTA | 0.0804 normalized occupancy |
| CACATGCG | 0.159 normalized occupancy |
| CGCGCGGA | 0.0836 normalized occupancy |
| ACCTAACC | 0.0792 normalized occupancy |
| ATGGATGC | 0.082 normalized occupancy |
| ACCATGAC | 0.0839 normalized occupancy |
| ACTAACCT | 0.0752 normalized occupancy |
| GTACGCTA | 0.0796 normalized occupancy |

| Sequence | binding signal |
| --- | --- |
| AGTAACTC | 0.0742 normalized occupancy |
| CTACGTGC | 0.0865 normalized occupancy |
| ATAGCATG | 0.103 normalized occupancy |
| CACTTCGG | 0.0755 normalized occupancy |
| ACTGAATC | 0.0726 normalized occupancy |
| TCATGTAA | 0.0936 normalized occupancy |
| CCATGCAA | 0.0895 normalized occupancy |
| AGCACATC | 0.0841 normalized occupancy |
| CAACGTAG | 0.0762 normalized occupancy |
| AAATGGGG | 0.0777 normalized occupancy |
| CCCGTGTC | 0.0814 normalized occupancy |
| CCGCTTAC | 0.0724 normalized occupancy |
| ACTGTTTC | 0.0744 normalized occupancy |
| CTGACTCA | 0.0764 normalized occupancy |
| CCATGCGA | 0.1 normalized occupancy |
| CATGTTGA | 0.0943 normalized occupancy |
| ACCATGCA | 0.0972 normalized occupancy |
| CACATGCC | 0.134 normalized occupancy |
| CTGGTCGC | 0.0732 normalized occupancy |
| AAATGCGA | 0.0758 normalized occupancy |
| ACCCATGG | 0.0853 normalized occupancy |
| AAACCATA | 0.0792 normalized occupancy |

| Sequence | binding signal |
| --- | --- |
| AGGTGTGG | 0.0847 normalized occupancy |
| AAGTCATT | 0.0758 normalized occupancy |
| AGGCGTTC | 0.0755 normalized occupancy |
| CACACACA | 0.087 normalized occupancy |
| TATCTTAA | 0.0728 normalized occupancy |
| AAGAAGGC | 0.0751 normalized occupancy |
| ATGTGAAG | 0.0891 normalized occupancy |
| CATCTTCA | 0.0786 normalized occupancy |
| CTAGGAGA | 0.0761 normalized occupancy |
| ACACAGAG | 0.0759 normalized occupancy |
| ACCCGTCA | 0.0779 normalized occupancy |
| AGCATGGC | 0.102 normalized occupancy |
| GACCACGC | 0.129 normalized occupancy |
| ACTTTAGG | 0.073 normalized occupancy |
| ACATCGTG | 0.0998 normalized occupancy |
| GTCGTGTA | 0.0822 normalized occupancy |
| CCTACAGC | 0.0762 normalized occupancy |
| GATATAAA | 0.0756 normalized occupancy |
| CAAATGGG | 0.0805 normalized occupancy |
| ACGTGCCA | 0.115 normalized occupancy |
| AGTGTGGC | 0.0795 normalized occupancy |
| ATAGCATC | 0.0799 normalized occupancy |

| Sequence | binding signal |
| --- | --- |
| CATGCCGG | 0.0917 normalized occupancy |
| CGAATAGA | 0.0736 normalized occupancy |
| AATGCGCA | 0.0804 normalized occupancy |
| AACACATT | 0.0903 normalized occupancy |
| AAGCATAC | 0.0751 normalized occupancy |
| ACCATTAG | 0.0781 normalized occupancy |
| GTGTGCTA | 0.0884 normalized occupancy |
| AAACGACC | 0.0727 normalized occupancy |
| ACATGATA | 0.0928 normalized occupancy |
| TCGTGCAA | 0.0766 normalized occupancy |
| ACATGGGC | 0.0848 normalized occupancy |
| GTTAACCA | 0.0793 normalized occupancy |
| AACGCGGC | 0.0757 normalized occupancy |
| ATCGCAAT | 0.0728 normalized occupancy |
| AGGTGGAA | 0.0722 normalized occupancy |
| TATGAGGA | 0.0851 normalized occupancy |
| GGGTGGTA | 0.0821 normalized occupancy |
| CTCGTGTA | 0.103 normalized occupancy |
| CGTGATCA | 0.0962 normalized occupancy |
| GACAAGAA | 0.0761 normalized occupancy |
